ChEMBL document CHEMBL4513216, “Probing the Open Global Health Chemical Diversity Library for Multistage-Active Starting Points for Next-Generation Antimalarials” (ACS Infect Dis, 2020)
Hit rate of the full screen: of about 68,000 compounds, about 2,700 (4%) showed an effect of 50% or more. The entries come from a sample that favours strong results as a whole.

system: Plasmodium berghei; experiment: Screen against P. berghei liver stage (PbLuc), transformed with Luciferase, at 2uM; format: functional, HepG2; conditions: tested at 2 uM

Row | SMILES | INHIBITION [%]
1 | Cc1cnn(C2CCCN(C(=O)c3cn(-c4ccccc4)nc3C)C2)c1 (centres undefined) | 86.75
2 | O=C1CC(c2ccc(C(=O)O)cc2)c2ncn(-c3cccc(Cl)c3)c2N1 (centres undefined) | 53.61
3 | COC(=O)c1sccc1S(=O)(=O)N1CCC(Oc2cccnn2)CC1 | 23.42
4 | CCOc1ccc(C(F)(F)F)cc1NC(=O)NCc1noc(C)n1 | -40.82
5 | Cc1cc(C)cc(NC(=O)c2cnc(N3CCN(C)CC3)nc2C)c1 | 19.84
6 | c1cnc(N2C[C@H]3CCN(CC4CC4)C[C@H]3C2)cn1 | 11.56
7 | Cc1noc(C)c1CNC(=O)N1CCN(CC2CC2)CC1 | -20.36
8 | Cn1ccnc1CN1CC[C@@H](NS(C)(=O)=O)[C@@H]1Cc1cccnc1 | -29.46
9 | CCCn1nc2c(cc1=O)CN(Cc1ncc(C(C)(C)C)o1)CC2 | 27.85
10 | CN1CCCC1CCNC(=O)c1ccccc1-n1cnc(CN)c1 (centres undefined) | 22.95
11 | O=C(Nc1cc(CSCCO)ccn1)c1ccc(Cl)o1 | -32.88
12 | Cc1nn(C)c(C)c1C1CCCN1Cc1nc(-c2cccs2)no1 (centres undefined) | 45.83
13 | Cn1c(CN2CCCC2c2noc(C3CC3)n2)cc(=O)n(C)c1=O (centres undefined) | 12.91
14 | Cc1cc(N2CCN(CCO)CC2)nc(-c2ccncc2)n1 | 1.22
15 | CC(=O)N1CCC2(CCCN(S(=O)(=O)c3ccccc3)C2)C1 (centres undefined) | 52.36
16 | Cc1nn(C)c(N2CCOCC2)c1CNCc1ccccc1CO | 50.18
17 | CC(=O)Nc1nc(C(=O)N2CCCCC2Cn2cc(C)cn2)cs1 (centres undefined) | -7.73
18 | Cc1nc(CN2CCCCC2CCc2ccc(O)cc2)co1 (centres undefined) | 0.58
19 | O=C([C@@H]1Cc2[nH]cnc2CN1C(=O)NC1CCCCC1)N1CCCC1 | 17.77
20 | COc1cc(N2CCC3(CCCN(C(=O)c4cccnc4)C3)C2)ncn1 (centres undefined) | -15.29
21 | COc1ccccc1C1(CNc2ccnc(C(=O)N(C)C)c2)CC1 | 67.44
22 | CN(C(=O)CC1=CCCCC1)C1CCCN(CCc2ccccc2)C1 (centres undefined) | 73.01
23 | CC(=O)NC1CCCN(C(=O)NCc2cc[nH]n2)C1 (centres undefined) | 45.83
24 | Cc1ccc(C(O)CNC(=O)Nc2cc(C)nn2C)cc1 (centres undefined) | -15.64
25 | Cc1cc(C2CCCN(Cc3cccnc3)C2)n[nH]1 (centres undefined) | 30.82
26 | NC(=O)CN1C(=O)CO[C@H]2CN(Cc3ccc(F)c(F)c3)C[C@H]21 | 27.65
27 | CNC(=O)CN1CCOCC12CCN(CCc1ccccc1)CC2 | 53.08
28 | Cc1nc2cc(=O)[nH]n2c(C)c1CNC(=O)c1cnn(C(C)(C)C)c1 | -46.8
29 | O=c1cc(N2CCNCC2)cnn1Cc1noc(C2CCCC2)n1 | 41.84
